Data as given in PubChem BioAssay (NCATS).
Results filed as inconclusive are left out. The source made the active and inactive calls. Unless noted, calls come from the whole dose curve; as a rule, active = well fitted curve in the direction sought with a large enough effect; inconclusive = small, poorly fitted or top-dose-only effect, or another doubt; inactive = no such curve, though single readings can be large; an effect the other way counts as inactive or inconclusive.

Columns and labels:
[1] = biological target: Protein phosphatase 1D (Homo sapiens) (UniProt O15297); experiment: RapidFire Mass Spectrometry qHTS Assay for Modulators of WT P53-Induced Phosphatase 1 (WIP1) (AID 1347424);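 note: amount of dephosphorylated VEPPL-S-QETFS peptide product formed by WIP1; series mostly up to about 63 µM; plate controls were DMSO wells for no effect and GSK830371 inhibitor control at 10 µM for full effect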
Chain of Protein phosphatase 1D (Homo sapiens) (O15297 whole entry, looked up): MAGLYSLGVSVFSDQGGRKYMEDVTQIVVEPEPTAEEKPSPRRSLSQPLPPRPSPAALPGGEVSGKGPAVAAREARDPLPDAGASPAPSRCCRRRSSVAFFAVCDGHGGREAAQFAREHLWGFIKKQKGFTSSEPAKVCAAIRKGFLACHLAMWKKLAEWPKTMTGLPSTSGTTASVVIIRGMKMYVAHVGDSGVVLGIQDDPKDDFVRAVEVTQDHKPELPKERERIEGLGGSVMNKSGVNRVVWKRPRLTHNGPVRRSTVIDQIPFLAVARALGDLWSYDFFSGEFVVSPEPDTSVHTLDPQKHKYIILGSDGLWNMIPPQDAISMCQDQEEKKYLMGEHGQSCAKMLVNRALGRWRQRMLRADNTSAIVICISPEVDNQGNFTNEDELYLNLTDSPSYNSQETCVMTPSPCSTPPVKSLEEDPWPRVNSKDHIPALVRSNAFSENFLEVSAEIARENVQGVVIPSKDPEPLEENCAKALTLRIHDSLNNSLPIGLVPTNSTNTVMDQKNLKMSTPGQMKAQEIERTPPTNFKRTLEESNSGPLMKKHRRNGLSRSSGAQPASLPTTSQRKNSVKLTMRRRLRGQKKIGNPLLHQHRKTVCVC
How it was run: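 Mass-spectrometric measurement of dephosphorylated peptide after a 5 min room-temperature reaction of 10 nM WIP1 with 2 uM phosphopeptide, following 1 h compound preincubation in 30 mM MgCl2 buffer.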

[2] = biological target: Protein phosphatase 1D (Homo sapiens) (UniProt O15297); experiment: Rhodamine-PBP qHTS Assay for Modulators of WT P53-Induced Phosphatase 1 (WIP1) (AID 1347425); note: % of control where 0% means no effect
How it was run: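 Read-out: Rhodamine-PBP fluorescence (ex 525/em 598 nm) for released Pi, read each minute for 11 min after adding 10 uM VEPPL-pS-QETFS; signal taken as f1 minus pre-substrate f0. Enzyme 5 nM WIP1 with 1 hr room-temperature compound preincubation.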

[3] = Primary qHTS for inhibitors of La Crosse Virus (LACV) - induced cell death in SH-SY5Y cells (AID 1508616);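 note: top concentration of the series differs between compounds; 0% = infected DMSO wells and 100% = uninfected DMSO wells; higher means more rescue of cells from virus-induced death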
How it was run: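 Screening measures cell viability in LACV-infected SH-SY5Y cultures. Compound was added before virus (0.01 MOI), and ATP was detected by luminescence 6 days later.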

[4] = biological target: Calcium and integrin-binding protein 1 (Homo sapiens) (UniProt Q99828); experiment: Primary qHTS for Identification of Calcium Integrin Binding Protein 1 (CIB1) Competitor (AID 1508620); note: potency is the fitted concentration of half-maximal effect;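 for activity change, negative = inhibition: GST tagged CIB1 binding a fluorescein labelled alphaIIb integrin peptide tracer; top concentration of the series differs between compounds; % is set by controls: 0 for no effect and ±100 for the full control effect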
Chain of Calcium and integrin-binding protein 1 (Homo sapiens) (Q99828 whole entry, looked up): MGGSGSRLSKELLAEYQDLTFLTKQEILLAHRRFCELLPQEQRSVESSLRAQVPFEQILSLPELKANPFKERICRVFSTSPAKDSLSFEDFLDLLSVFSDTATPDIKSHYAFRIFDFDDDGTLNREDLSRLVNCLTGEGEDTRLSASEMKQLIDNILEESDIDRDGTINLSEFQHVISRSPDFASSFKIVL
How it was run: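 Fluorescence polarization competition: CIB1-GST (1 uM final) preincubated with compound 15 min at room temperature, then FITC-labeled alphaIIb peptide (100 nM final) added for another 15 min. Polarization read at Ex 480/Em 540.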

[5] = Primary qHTS for small molecule stabilizers of the endoplasmic reticulum resident proteome: Secreted ER Calcium Modulated Protein (SERCaMP) assay (AID 1508630); note: % is set by controls: 0 for no effect and ±100 for the full control effect
How it was run: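 The SH-SY5Y reporter protocol was run at 3 concentrations up to 38.3 uM (primary) or 11 concentrations (follow-up): 16 h compound, 100 nM thapsigargin for 4 h, then extracellular luciferase luminescence.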

[6] = A High-Content qHTS Against Drug Library for the Identification of Small Molecules that Inhibit DYT1 Early Onset Primary Dystonia-Associated Cell Pathology (AID 1645839; calls by dose curve; note: series mostly up to about 46 µM)
How it was run: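 Induced EGFP-delE TorsinA cells are imaged after 48 h of compound treatment. Punctate fusion-protein distribution gives the %pathology value, while nuclei counts flag toxicity. Wild-type EGFP-hTOR1A cells define the normal pattern.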

[7] = biological target: Cytochrome P450 2D6 (Homo sapiens) (UniProt P10635); experiment: Cytochrome P450 family 2 subfamily D member 6 (CYP2D6) small molecule antagonists: luciferase biochemical (cell-free) qHTS assay (AID 1645840; active = well fitted curve in the direction sought with a large enough effect in the repeat runs; an effect the other way counts as inactive or inconclusive; note: series mostly up to about 57 µM; % is set by controls: 0 for no effect and ±100 for the full control effect; nearly all actives have a fitted effect of over 55% in size)
Chain of Cytochrome P450 2D6 (Homo sapiens) (P10635 whole entry, looked up): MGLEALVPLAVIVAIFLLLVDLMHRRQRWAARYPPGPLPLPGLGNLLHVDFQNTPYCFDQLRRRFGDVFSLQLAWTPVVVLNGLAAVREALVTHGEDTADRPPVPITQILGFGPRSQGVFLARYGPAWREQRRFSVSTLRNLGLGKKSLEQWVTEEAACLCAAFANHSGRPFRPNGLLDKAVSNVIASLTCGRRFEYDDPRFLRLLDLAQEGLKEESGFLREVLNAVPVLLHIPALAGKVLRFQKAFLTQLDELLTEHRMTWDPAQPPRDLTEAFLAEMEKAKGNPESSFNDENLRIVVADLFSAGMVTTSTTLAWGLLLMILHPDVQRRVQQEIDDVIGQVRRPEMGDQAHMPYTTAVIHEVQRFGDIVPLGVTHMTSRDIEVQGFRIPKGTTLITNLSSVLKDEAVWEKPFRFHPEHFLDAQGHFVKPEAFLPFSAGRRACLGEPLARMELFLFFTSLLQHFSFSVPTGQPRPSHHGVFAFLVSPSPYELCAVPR
How it was run: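 P450-Glo CYP2D6 system: proluciferin substrate converted by enzyme to luciferin, read by luminescence proportional to activity. Enzyme-substrate mix with compound 10 min at room temperature, then NADPH regeneration 1 h before detection reagent.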

[8] = biological target: Cytochrome P450 2C9 (Homo sapiens) (UniProt P11712); experiment: Cytochrome P450 family 2 subfamily C member 9 (CYP2C9) small molecule antagonists: luciferase biochemical (cell-free) qHTS assay (AID 1645842; active = well fitted curve in the direction sought with a large enough effect in the repeat runs; an effect the other way counts as inactive or inconclusive; note: nearly all actives have a fitted effect of over 55% in size; note: potency is the fitted concentration of half-maximal effect; for activity change, negative = inhibition: series mostly up to about 57 µM; % is set by controls: 0 for no effect and ±100 for the full control effect)
Chain of Cytochrome P450 2C9 (Homo sapiens) (P11712 whole entry, looked up): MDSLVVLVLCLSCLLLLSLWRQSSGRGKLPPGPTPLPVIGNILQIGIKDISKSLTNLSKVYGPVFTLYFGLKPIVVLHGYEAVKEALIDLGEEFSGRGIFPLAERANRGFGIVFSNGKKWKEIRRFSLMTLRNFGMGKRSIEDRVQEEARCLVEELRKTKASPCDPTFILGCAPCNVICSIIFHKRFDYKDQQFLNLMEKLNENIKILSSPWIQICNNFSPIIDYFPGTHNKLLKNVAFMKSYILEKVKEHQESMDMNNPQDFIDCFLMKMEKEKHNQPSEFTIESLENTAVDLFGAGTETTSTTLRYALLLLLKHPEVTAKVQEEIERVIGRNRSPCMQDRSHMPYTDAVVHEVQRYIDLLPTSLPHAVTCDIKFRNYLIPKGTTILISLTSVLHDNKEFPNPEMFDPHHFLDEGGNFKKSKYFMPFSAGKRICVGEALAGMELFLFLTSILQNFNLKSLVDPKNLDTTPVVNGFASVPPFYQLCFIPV
How it was run: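 P450-Glo CYP2C9 system: proluciferin substrate with enzyme in mix containing 0.4% BSA, 10 min at room temperature, then NADPH regeneration solution added and incubated 1 h at 37C. Detection reagent stopped reaction; luminescence read after 20 min as RLU.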

[9] = biological target: Cytochrome P450 3A4 (Homo sapiens) (UniProt P08684); experiment: Cytochrome P450 family 3 subfamily A member 4 (CYP3A4) small molecule antagonists: luciferase qHTS assay (AID 1645841; active = well fitted curve in the direction sought with a large enough effect in the repeat runs; an effect the other way counts as inactive or inconclusive; note: nearly all actives have a fitted effect of over 45% in size; note: potency is the fitted concentration of half-maximal effect)
Chain of Cytochrome P450 3A4 (Homo sapiens) (P08684 whole entry, looked up): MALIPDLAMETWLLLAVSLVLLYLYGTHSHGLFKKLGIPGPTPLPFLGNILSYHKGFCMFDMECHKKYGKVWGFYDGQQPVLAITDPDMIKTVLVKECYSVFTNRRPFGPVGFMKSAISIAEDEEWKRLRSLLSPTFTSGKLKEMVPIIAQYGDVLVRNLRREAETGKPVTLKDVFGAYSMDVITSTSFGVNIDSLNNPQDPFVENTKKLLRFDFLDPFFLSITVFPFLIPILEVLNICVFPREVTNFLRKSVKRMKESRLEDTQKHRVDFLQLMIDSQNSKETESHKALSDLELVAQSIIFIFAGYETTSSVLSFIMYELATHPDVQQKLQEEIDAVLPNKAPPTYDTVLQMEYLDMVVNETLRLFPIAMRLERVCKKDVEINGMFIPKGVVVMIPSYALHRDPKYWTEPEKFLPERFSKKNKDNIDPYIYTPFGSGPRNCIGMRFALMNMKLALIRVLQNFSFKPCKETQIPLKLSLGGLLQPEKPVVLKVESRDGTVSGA
How it was run: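 P450-Glo CYP3A4 enzyme with proluciferin substrate was preincubated with DMSO-dissolved compounds for 10 min at room temperature. NADPH regeneration solution started a 1 h reaction. Detection reagent stopped it, and luminescence was read after 20 min.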

CCN(CC)CCN
inactive: Potency [1] | outcome [2] | outcome [3] | Potency [4] | Potency [5] | Potency [6] | Potency [7] | Potency [8]

Nc1ccc2cc3ccc(N)cc3nc2c1
active: Potency [4] 2.24 µM | Potency [9] 4.36 µM
inactive: Potency [1] | outcome [2] | outcome [3] | Potency [5] | Potency [7] | Potency [8]

COc1cc2c(cc1OC)C(=O)CC2
inactive: Potency [1] | outcome [2] | outcome [3] | Potency [4] | Potency [5] | Potency [6] | Potency [7] | Potency [8]

Brc1ccccc1-c1ccccc1
inactive: Potency [1] | outcome [2] | outcome [3] | Potency [4] | Potency [6] | Potency [7]

CC(C)(C)CC(=O)OCC(=O)[C@@]1(O)CC[C@H]2[C@@H]3CCC4=CC(=O)C=C[C@]4(C)[C@H]3[C@@H](O)C[C@@]21C
inactive: Potency [1] | outcome [2] | outcome [3] | Potency [4] | Potency [5] | Potency [6]
active: Potency [8] 11 µM

CC1CN(c2cc3c(cc2F)c(=O)c(C(=O)O)cn3-c2ccc(F)cc2F)CCN1 (configuration not stated)
inactive: activity change, negative = inhibition [1] -2.72% [at 6.17 µM] | activity change, negative = inhibition [2] 0.0772% [at 4.81 µM] | activity change [3] -2.85% [at 0.431 µM] | Potency [4] | activity change, negative = inhibition [5] -17% [at 3.88 µM] | % pathology change, negative = correction [6] -2.29% [at 4.63 µM] | activity change, negative = inhibition [7] -0.861% [at 4.83 µM] | activity change, negative = inhibition [8] 17.6% [at 4.83 µM]

COC(=O)/C=C\C(=O)OC
inactive: Potency [1] | outcome [2] | outcome [3] | Potency [4] | Potency [6] | Potency [7]

O=c1[nH]c2ccccc2c(=O)n1CCCl
inactive: Potency [1] | outcome [2] | outcome [3] | Potency [4] | Potency [5] | Potency [6] | Potency [7] | Potency [8]

CN(C)C(=O)CNC(=O)Cc1ccccc1
inactive: Potency [1] | outcome [2] | outcome [3] | Potency [4] | Potency [5] | Potency [6] | Potency [7] | Potency [9]

C/C(=N\O)[C@@H](C)NCC(C)(C)CN[C@H](C)/C(C)=N/O
inactive: Potency [1] | outcome [2] | outcome [3] | Potency [4] | Potency [6] | Potency [7]

Cc1cccc(C)c1NC(=O)c1cc(S(N)(=O)=O)c(Cl)cc1O
inactive: Potency [1] | outcome [2] | outcome [3] | Potency [4] | Potency [5] | Potency [6] | Potency [7] | Potency [8]

CCOC(=O)C(=O)CCc1ccccc1
inactive: Potency [1] | outcome [2] | outcome [3] | Potency [4] | Potency [5] | Potency [6]
